Screening data as filed in PubChem BioAssay.
A selection: hits, their analogues and other compounds. The true share with any hit is near 4.1%.
hgDAF-12 ag: activates the H. glycines DAF-12 receptor ligand-binding domain. HEK293 GAL4-hgDAF12 UAS-luciferase reporter, agonist luminescence; normalized to butyrate control. activation, % at 6.8 µM. 370,000 tested, 1.8% active;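 active means activation above a cutoff set at the mean of all screened compounds plus 3 SD, cut at about 10% in these data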;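 further: 0% = DMSO wells and 100% = sodium butyrate wells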
hcDAF12 agonist: activators of H. contortus DAF-12 nuclear receptor | 370,000 tested, 1.4% active | HEK293 hcDAF-12 lit1-tk-luc reporter, luminescence; 0% DMSO, 100% Δ7-dafachronic acid | activation, % at 6.8 µM;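 active means activation above the mean of all tested compounds plus 3 SD, cut at about 5.5% in these data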;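 further: 100% = response to 3 µM Δ7-dafachronic acid high control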
DAX1 inh-1: inhibitors of human orphan nuclear receptor DAX1 (NR0B1) | 340,000 tested, 0.99% active | inhibition, % at 6.75 µM | HEK293 Gal4-DAX1 luciferase reporter, luminescence | AID 504766 | P51843;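 active means inhibition above the mean over all tested compounds plus 3 SD, cut at about 4.2% in these data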;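 further: 0% = DAX1-transfected cells with DMSO and 100% = empty-vector control cells with DMSO; inhibition shows as a rise in luminescence from relieved DAX1 repression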
Target sequence (P51843 207-470 limits assumed): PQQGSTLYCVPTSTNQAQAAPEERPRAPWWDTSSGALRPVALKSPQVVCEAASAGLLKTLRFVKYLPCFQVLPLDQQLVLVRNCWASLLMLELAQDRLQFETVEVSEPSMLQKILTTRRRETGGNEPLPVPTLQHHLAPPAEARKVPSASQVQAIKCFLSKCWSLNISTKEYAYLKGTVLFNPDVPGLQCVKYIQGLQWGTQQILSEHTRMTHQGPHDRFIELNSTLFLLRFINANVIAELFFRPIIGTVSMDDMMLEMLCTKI
DAX1 inh-2: inhibitors of DAX1 repression of SF-1 activated StAR promoter. HEK293T StAR-luciferase reporter, SF-1/DAX-1 repression relief. inhibition, % at 6.8 µM. 370,000 tested, 1.1% active. AID 652010;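 active means inhibition above the mean over all tested compounds plus 3 SD, cut at about 3.6% in these data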;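 further: 0% = DAX-1 cells with DMSO and 100% = cells lacking DAX-1 with DMSO; higher inhibition means more luminescence from relief of DAX-1 repression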
ssDAF12 agonist: S. stercoralis DAF-12 activation, primary screen; 370,000 tested, 1% active; AID 652126; activation, % at 6.8 µM; HEK293 ssDAF-12/GRIP1 lit1-tk-luc reporter, luminescence; % of 3 µM dafachronic acid response;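 active means activation above the mean over all tested compounds plus 3 SD, cut at about 0.9% in these data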;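 further: 0% = DMSO-only wells and 100% = 3 µM delta7-dafachronic acid wells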
DAX1 inh confirm: confirmation of human DAX1 (NR0B1) inhibitors; shares compounds with DAX1 inh-2; HEK293T StAR-promoter luciferase reporter, SF-1/DAX-1 repression; inhibition, % at 6.8 µM; 2,400 tested, 87% active; AID 652134;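 active means inhibition above the average of every tested compound plus 3 SD, cut at about 3.8% in these data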;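 further: 0% = DAX-1 cells with DMSO and 100% = no DAX-1 control cells with DMSO; active compounds raise luminescence by relieving repression of the StAR reporter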
SF1 AF2mut Luc: counter-screen for DAX1 inhibitors: nonselective inhibitors with SF-1 AF2 mutant | shares compounds with DAX1 inh-2 | HEK293 StAR-luciferase, luminescence | 2,400 tested, 78% active | inhibition, % at 6.8 µM;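 active means inhibition above the mean of all tested compounds plus 3 SD, cut at about 3% in these data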;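 further: 0% = DAX-1 transfected cells with DMSO and 100% = cells without DAX-1 with DMSO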
* hit, by the source's call; x = no result shown; ! = not confirmed by another sample.

SMILES	hgDAF-12 ag	hcDAF12 agonist	DAX1 inh-1	DAX1 inh-2	ssDAF12 agonist	DAX1 inh confirm	SF1 AF2mut Luc
CCCCC[C@H](C)N1C[C@H](COCc2ccccc2)Oc2cc(N3CCC[C@@H]3COC)ccc2S1(=O)=O	1	1	x	5.4*	-1	0	-1
COc1ccc(C(=O)NNC(=O)CCc2nc3ccccc3c(=O)[nH]2)cc1	3	0	2	1	-1	x	x
CN1OC[C@@H]2CN3C(=Nc4cc(C(F)(F)F)cc(C(F)(F)F)c4)Sc4ccccc4[C@@H]3C[C@@H]21	-3	-1	x	-1	-1	x	x
CCOC(=O)/C(=N\Nc1cc(Cl)ccc1Cl)N1CC(C)OC(C)C1 (stereo unspecified)	4	-1	0	0	-2	x	x
CCCn1c2ccccc2c2cnn(CC(=O)NCCCOC)c(=O)c21	-2	-2	0	1	-1	x	x
CCc1ccc(CNC(=O)Cc2ccc(NC(=O)C3=C(C)OCCS3)cc2)cc1	9	5	0	15*	0	21*	-4
CCCC(=O)Nc1ccc(NC(=O)c2ccccc2)nc1	5	3	1	4.7*	0	13*	6.6*
Cc1ccsc1C(=O)OCC(=O)c1cc(C)n(C)c1C	3	5	-3	4.8*	0	6.0*	-1
O=C(CC1CCCC1)N[C@H](C(=O)N1CCC[C@H]1C(=O)NC1CCCC1)C1CCCCC1	0	0	x	1	0	x	x
O=C(Nc1ccc(CSc2ccccc2)cc1)c1ccco1	13*	3	2	5.5*	0	8.4*	5.5*
C=C1C(=O)[C@]23C[C@H]1CCC2[C@@]1(C)C(C[C@@H]3O)[C@](C)(C(=O)O)C[C@H](O)[C@@H]1O (stereo partly specified)	0	-2	x	-1	-2	x	x
CC(C)(C)n1cnc2cc(NC(=O)c3cccs3)ccc21	10	3	2	5.6*	-1	8.6*	5.9*
CN1/C(=C\C=C2/SC(=S)NC2=O)C(C)(C)c2ccccc21	-5	-4	-4	-3	-3	x	x
CN[C@H]1CCc2cc(OC)c(OC)c(OC)c2-c2ccc(OC)c(=O)cc21	-3	0	0	6.8*	0	19*	-8
CC1(C)Cc2cccc(OCC(=O)NCCc3ccccc3)c2O1	-1	-1	1	5.1*	0	4.5*	3.1*
CCOC1=C2CN(S(=O)(=O)c3ccc(C)cc3)[C@@H](c3cccs3)C[C@H]2[C@H]2C(=O)N(c3ccccc3)C(=O)[C@H]2C1	1	-1	x	4.5*	-1	-3	-1
COc1cccc(C(=O)NCCn2ccc3ccccc32)c1	12*	5	2	4	-1	x	x
O=C(Nc1ccc(Cl)cc1)C1CCCN(S(=O)(=O)c2cnc[nH]2)C1 (stereo unspecified)	0	-1	1	0	-1	x	x
Nc1ccn([C@@H]2O[C@H](C(=O)N[C@H](Cc3ccccc3)C(=O)NCC(F)(F)F)[C@@H](O)[C@H]2O)c(=O)n1	0	-1	x	0	-1	x	x
Oc1ccc(Br)cc1-c1cc(-c2ccco2)[nH]n1	6	3	0	1	0	x	x
CCN(CC(=O)Nc1ccc2c(c1)OCCO2)C(=O)c1ccc(Cl)cc1Cl	11*	3	1	6.0*	0	7.5*	5.9*
Cc1cccc(NC(=O)C2CCN(c3nnc(-n4cccc4)s3)CC2)c1C	-5	-1	x	0	-1	x	x
O=C(Nc1ccc(F)c([N+](=O)[O-])c1)c1ccc2c(c1)OCCO2	7	0	-1	0	-1	x	x
Nc1ccc(-c2nc3ccc(-c4nc5ccccc5o4)cc3[nH]2)cc1	-1	-1	-2	-1	-1	x	x
CN(C)S(=O)(=O)c1ccc(C(=O)N2CCN(C(=O)C3CCCO3)CC2)cc1 (stereo unspecified)	3	-2	0	1	-1	x	x
SMILES	hgDAF-12 ag	hcDAF12 agonist	DAX1 inh-1	DAX1 inh-2	ssDAF12 agonist	DAX1 inh confirm	SF1 AF2mut Luc
CC(C)(C)OC(=O)N1CCC(N[C@@H](Cc2ccccc2)C(=O)NCCc2c[nH]c3ccccc23)(C(=O)NC2CCCCC2)CC1	-3	1	x	x	-2	x	x
O=C(N/N=C/c1ccc(OC(=O)c2cccs2)cc1)c1ccccn1	7	5	1	6.9*	0	8.1*	4.7*
CCOC(=O)NC1CCc2cc(OC)c(OC)c(OC)c2-c2ccc(SC)c(=O)cc21 (stereo unspecified)	-6	-1	0	5.0*	-1	13*	-7
O=C(NCC(=O)N1CCCCC1)c1sc2ccccc2c1Cl	8	1	2	5.8*	0	5.5*	3.4*
CN1CCCC(OC(=O)c2ccc3c(c2)OCCO3)C1 (stereo unspecified)	6	1	2	5.4*	0	6.4*	3.2*
CCN(CC)c1ccc(C(=S)NC2CCCCC2)cc1	2	-2	-1	-1	-1	x	x
Nc1[nH]c(C(=O)c2ccccc2)c(-c2ccccn2)c1C(=O)c1c[nH]c2ccc(Br)cc12	1	0	x	x	-1	x	x
Cc1c(CCNC=O)cc(C)c2c3c(oc12)CCCC3	7	1	5.3*	4.9*	0	6.5*	5.8*
CCc1ccc(OCC(=O)O/N=C(\N)c2ccncc2)c(Br)c1	12*	5	2	7.6*	0	7.0*	4.8*
COC(=O)[C@]12C[C@H](CC(=O)NCCCCc3ccccc3)C(=O)N(Cc3ccc4c(c3)OCO4)C1=C[C@H](C(C)C)O[C@@H]2C1CC1	0	-1	x	0	-1	x	x
O=C(N/N=C/c1ccc2c(c1)OCO2)c1ccccn1	10	4	-1	4.7*	0	11*	2
COc1ccc(/C=C/c2nc(-c3ccccc3O)n(-c3ccccc3)n2)cc1	-1	-1	1	1	-1	x	x
COC(=O)C1=C(C)N(C)C(=NCc2ccccc2C(F)(F)F)NC1CCc1ccccc1 (stereo unspecified)	1	0	x	0	-1	x	x
O=C(NCCc1cccc(Cl)c1)c1ccc2c(c1)OCO2	10	5.6*	-1	11*	1	13*	6.8*
CC(C)[C@@H](C)/C=C/[C@@H](C)[C@H]1CC[C@@H]2[C@]1(C)CCC1[C@]23C=C[C@]2(C[C@@H](O)CC[C@]12C)N(c1ccc(Br)cn1)O3 (stereo partly specified)	-1	1	x	0	-1	x	x
COc1ccc(Nc2nc(-c3cc4cccc(OC)c4oc3=O)cs2)cc1	5	-2	3	0	-1	x	x
Cc1ccnc(NC(=O)CCNC(=O)c2ccccc2Cl)c1	6	4	2	5.0*	0	8.5*	5.6*
